# The full ranking holds about 33,000 sequences; the median of “E-score (-0.5 to 0.5)” is about -0.012, and the highest 2% start at about 0.29. The full list was thinned out, with the highest values kept by preference.
# Molecular target: T1, Ybr033w (UniProt P38073)
# T1 sequence: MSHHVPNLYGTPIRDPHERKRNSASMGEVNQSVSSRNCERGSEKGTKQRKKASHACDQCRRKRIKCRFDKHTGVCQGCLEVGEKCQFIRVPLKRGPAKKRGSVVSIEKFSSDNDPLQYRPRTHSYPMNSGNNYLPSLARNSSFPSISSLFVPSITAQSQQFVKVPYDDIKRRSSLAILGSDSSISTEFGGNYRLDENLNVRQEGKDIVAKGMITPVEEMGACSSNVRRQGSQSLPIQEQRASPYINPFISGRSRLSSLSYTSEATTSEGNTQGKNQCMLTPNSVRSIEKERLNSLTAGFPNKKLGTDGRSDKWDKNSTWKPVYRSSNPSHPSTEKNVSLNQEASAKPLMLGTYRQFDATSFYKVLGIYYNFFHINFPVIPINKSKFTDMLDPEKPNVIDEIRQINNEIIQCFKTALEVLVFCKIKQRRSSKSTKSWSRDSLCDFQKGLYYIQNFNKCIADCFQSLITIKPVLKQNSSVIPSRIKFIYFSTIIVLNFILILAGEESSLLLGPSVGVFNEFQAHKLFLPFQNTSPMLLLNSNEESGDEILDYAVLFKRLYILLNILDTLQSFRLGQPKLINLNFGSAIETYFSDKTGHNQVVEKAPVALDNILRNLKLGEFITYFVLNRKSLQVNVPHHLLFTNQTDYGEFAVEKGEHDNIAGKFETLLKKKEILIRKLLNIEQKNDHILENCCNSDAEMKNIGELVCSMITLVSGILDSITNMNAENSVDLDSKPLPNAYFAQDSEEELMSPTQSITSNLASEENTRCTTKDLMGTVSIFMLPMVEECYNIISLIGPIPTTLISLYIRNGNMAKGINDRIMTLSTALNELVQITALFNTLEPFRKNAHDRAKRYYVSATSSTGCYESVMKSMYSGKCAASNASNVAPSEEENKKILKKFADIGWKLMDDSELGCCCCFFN
# Experiment: PBM E-score (8-mer binding enrichment) (E-score (-0.5 to 0.5)); higher = stronger / more preferred TF binding
# Conditions: protein concentration: 200 nM; construct: GST-full length
# Procedure: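 Universal 'all 10-mer' protein binding microarrays (Agilent AMADID 015681) probed with GST-tagged S. cerevisiae TFs (full-length or DBD) made by in vitro transcription/translation (PURExpress), about 100-200 nM. Bound TF was detected with fluorescent anti-GST. Each ungapped 8-mer (which stands for itself and its reverse complement) is scored by the PBM enrichment score (E-score), a modified Wilcoxon-Mann-Whitney statistic from -0.5 to +0.5, computed with the Universal PBM Analysis Suite. Scale: above 0.35 generally sequence-specific binding.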
row,Sequence,PBM E-score
1,GTTAAAGA,0.182
2,GAAAAAGC,0.239
3,ATAGCGCA,0.0412
4,AGGTGAGC,-0.172
5,GTCTTTGA,-0.0431
6,CTACAAAC,0.152
7,ACCTGGGC,-0.362
8,ACATAAGC,0.0339
9,AAGATATC,0.117
10,AATGCATT,0.31
11,ACAATCCG,0.0606
12,AATACAAG,0.252
13,ACAAATAA,0.265
14,AAAGATAA,0.299
15,AGATACAG,0.22
16,ACGCGCGC,-0.0247
17,CAGTAATA,0.317
18,ATAATTAT,0.372
19,ACATAAGA,0.293
20,TAAATAAA,0.301
21,CAACCTTA,0.14
22,GAAATTAA,0.294
23,AATAAAAT,0.304
24,GGAATTCC,-0.236
25,CGTGGAAA,0.182

row,Sequence,PBM E-score
1,ATTATAAG,0.237
2,AACGCTTG,-0.194
3,CGCTCATC,-0.0261
4,AAAATACC,0.315
5,AAAAAAAT,0.248
6,CGTATAGC,-0.0573
7,TAAAGTTA,0.358
8,GAGGAAAA,0.199
9,TTAAATAA,0.264
10,AATTAAAG,0.217
11,ATGCGGCA,-0.0591
12,TATAATAA,0.318
13,ATAAAATG,0.219
14,AAAATATC,0.304
15,TAATAGTA,0.297
16,ATGCTGCG,-0.15
17,ATACAAAT,0.252
18,AGCACTTC,0.0586
19,AAATAACG,0.232
20,CCTTGCTA,0.00278
21,CGAGACCC,-0.167
22,AAATATAC,0.312
23,TGGATCCA,-0.0233
24,CTAAATTA,0.173
25,AGCAGGAA,0.0849

row,Sequence,PBM E-score
1,ACTTGATG,0.218
2,AAAATCCA,0.339
3,ATACCATG,-0.0754
4,AGAAATCC,0.0392
5,GATGCATC,0.0586
6,ATCCATAG,-0.0877
7,CTTTTGGC,-0.0369
8,AGAATTAC,0.181
9,AGGATAAC,-0.109
10,GGTGGAAA,-0.00937
11,ACGATTAA,0.141
12,CCGAATAA,0.293
13,AATACATC,0.297
14,AATATATA,0.277
15,AAACTGGA,0.0838
16,GAAGAACA,0.353
17,AATTTACC,0.103
18,GCGTTCAC,-0.0913
19,ATAATCAA,0.229
20,CGTCTGGC,0.0541
21,ACTCTAAC,0.17
22,GAAATATC,0.231
23,AGGAAAAC,0.12
24,CAGCATAG,-0.0334
25,CAAATATG,0.0991

row,Sequence,PBM E-score
1,ATCAATTG,0.252
2,AGGAATTA,0.223
3,ACTTTTAA,0.125
4,CTGGTGCA,-0.31
5,AATATTGC,0.223
6,AATGCATG,0.0293
7,AAATTAAA,0.339
8,ACCTTTTA,-0.0294
9,CCGGATGA,0.289
10,AGCACACA,-0.0313
11,CTTGAATA,0.155
12,CGGAATAA,0.468
13,CTATTTAA,0.022
14,ACGATACA,0.0132
15,CGTCTTCC,-0.215
16,CGTATTTC,0.0631
17,AATTACAA,0.107
18,ACGGAAGT,0.0483
19,AAAATGAC,0.15
20,AATAAATG,0.194
21,AGGCTCAT,-0.0489
22,GAAACTTC,0.112
23,AATATTAC,0.283
24,ACTAAATC,0.278
25,AACTCTCT,0.0664

row,Sequence,PBM E-score
1,CGGAACCA,0.141
2,AATTAAAA,0.112
3,GGGGAAAA,0.208
4,CCGCTTGA,-0.162
5,AAAAAGCG,0.112
6,AAATAGTG,0.292
7,GGGGAATA,-0.0146
8,AACTATAC,0.151
9,ATTGTAGA,0.295
10,GATCTTGC,0.0857
11,CGGAATAG,0.126
12,CTTAATGA,-0.0192
13,AGGGATAT,0.0785
14,ATACATAA,0.309
15,ATTAGATC,0.0257
16,GGGGCCAA,-0.123
17,AAAGTACT,0.177
18,ATAAATAT,0.396
19,AAAATACA,0.254
20,TACAAGCA,0.189
21,AAACGGAC,-0.102
22,ACCTTCCG,-0.032
23,AAATAAAG,0.281
24,GAATTATC,0.305
25,GCTGCTAC,-0.175

row,Sequence,PBM E-score
1,ATTAACAC,0.368
2,AGATAAAA,0.286
3,CCAGAATA,0.0783
4,GGGGCTCA,-0.219
5,CTCTAGCA,-0.0957
6,ACAGCCTG,-0.0521
7,CAGGGTAC,-0.158
8,ATATGAGC,-0.0174
9,TAAACTTA,0.166
10,AAGCAACA,0.117
11,CTAATATA,0.297
12,AGCAGTCC,-0.182
13,AAAAGTTA,0.288
14,ATTCCGGA,0.387
15,GCATCACA,0.215
16,CAAGAACC,0.137
17,GACTACTA,0.122
18,CTGGGAAA,0.135
19,ACAGCCCG,-0.175
20,TAGTTAAA,0.296
21,CTAAATTC,0.204
22,CACAATCG,0.0764
23,CTCTGGCC,-0.15
24,AACACAAC,0.116
25,AGATTTTA,0.109

row,Sequence,PBM E-score
1,ATGGAACA,0.182
2,ATCTTCCA,0.249
3,ATAATGGG,0.152
4,ATTCTGGC,-0.217
5,TAAAAATA,0.285
6,TCTAAGCA,-0.00029
7,CTTTTACC,0.101
8,AAGTACTG,0.112
9,AGATCGAG,0.0958
10,GATAATCC,0.375
11,ATTATTTA,0.373
12,ACAGTCGT,-0.164
13,AGGTCAGC,0.0524
14,ACAGAAAT,0.137
15,TTTAAAAA,0.149
16,CCCGGGAC,-0.322
17,ATTATGTG,0.11
18,AACTGAGA,0.0375
19,AATCGTCA,-0.0213
20,AAAAATAG,0.296
21,AGAGGAAT,-0.012
22,AAACTTAC,0.168
23,ATATATCC,0.372
24,CTTGCATC,-0.144
25,AGAAGAAA,0.0907

row,Sequence,PBM E-score
1,TAAAATAA,0.261
2,CTTTTTCC,0.361
3,AAATCCGA,0.12
4,TAGAAGAA,0.0772
5,AATAATTG,0.256
6,CAGGTAGG,-0.052
7,GATCGACC,0.0146
8,GAAAACCC,-0.0428
9,CGAGGGAA,-0.0841
10,GAAGTGAA,0.155
11,ATACGTAT,0.207
12,CCGGATAA,0.454
13,CCTCCAGG,-0.322
14,ATTTTATA,0.309
15,AGTATTAG,0.174
16,GAAATTCA,0.228
17,CTGAACAG,0.00549
18,AGTTAATC,0.368
19,ACAAAAAC,0.243
20,CCTAAAAG,-0.226
21,ATTGCCAA,-0.00029
22,ATTTCCTG,0.3
23,TAAATAGA,0.0889
24,GATATGGC,-0.161
25,ACTATATG,0.256

row,Sequence,PBM E-score
1,GGACCGAA,0.061
2,ATTCGCCG,0.0215
3,GAGACGCC,-0.0848
4,AGCTGCCG,-0.115
5,GTAATATA,0.299
6,ATTTCTTA,0.195
7,TCTGGGAA,-0.0142
8,CAAAAAAG,0.261
9,GTACGCTA,-0.178
10,AGAACTAT,0.275
11,AATTAACA,0.295
12,CCATCTGA,0.0862
13,CCCAGTGA,-0.194
14,GAGAATGA,0.122
15,CCACCCTC,-0.0745
16,CAAATACC,0.112
17,AAACTCAT,0.274
18,TAGCGTGA,0.00864
19,AAAAAAGC,0.171
20,AGAAATAC,0.104
21,GATTTCAA,0.174

# Reference: the supplement of paper PMC3334620
